Results taken from PubChem BioAssay AID434970 (Sanford-Burnham Center for Chemical Genomics, 2010).
Hit rate of the full screen: of about 11,000 compounds, about 310 (2.8%) were called active. Cut-off read from the data, not from the text of the source: active = activity change below about -85%; inactive = the rest. This excerpt belongs to a sample that is enriched for actives.

test system: intestinal alkaline phosphatase [Mus musculus]; assay: activators of mouse IAP, confirmation, biochemical, luminescence, single concentration (AID 434970); conditions: purified mouse IAP, CDP-Star luminescence, 30 min, at 10 µM; activation factor: measured here: IAP activation factor, stronger effect = higher value; activity change, negative = activation: stronger effect = lower value

Structure (SMILES) | activation factor | activity change, negative = activation
Cc1c(CN2CCC(C(=O)Nc3cccc(-c4cccc(Cl)c4)c3)CC2)cnn1C | 4.12 | -312% (active)
CCc1cc(Cn2nc(-c3ccccc3)cc2C(=O)NCc2cccc(Br)c2)on1 | 2.8 | -180% (active)
COc1ccc(S(=O)(=O)N2CCC(C(=O)Nc3cccc(Cl)c3)CC2)cc1OC | 1.62 | -61.7% (inactive)
c1ccc(-c2cc3c(NCC4COc5ccccc5O4)ncnc3s2)cc1 (stereo not given) | 1.97 | -97.1% (active)
CCOc1ccccc1NC(=O)CN1CCC(NC(=O)Nc2ccccc2)CC1 | 2.99 | -199% (active)
COc1ccccc1-c1cc(C(F)(F)F)nc(N2CCCC2)n1 | 0.939 | 6.15% (inactive)
O=C(Nc1cccc(F)c1)Nc1cccc(Cl)c1 | 2.11 | -111% (active)
CCn1nnnc1SCC(=O)Nc1cc(C)on1 | 0.966 | 3.35% (inactive)
Cc1c(C(=O)Nc2ccc(Cl)cc2)c2ccccn2c1C(=O)c1ccccc1 | 1.02 | -1.8% (inactive)
Cc1ccc(CNC(=O)C2(NC(=O)Nc3ccc(C)cc3)CCCCC2)cc1 | 2.98 | -198% (active)
CCOC(=O)c1ccc(NC(=O)NC2CC3CCC(C2)N3Cc2nnnn2C(C)(C)C)cc1 (stereo not given) | 1.46 | -45.8% (inactive)
COC(=O)c1sccc1NC(=O)C1CC=CCC1C(=O)O (stereo not given) | 0.998 | 0.15% (inactive)
CC[C@]12c3[nH]c4cc(CCC(=O)N(C)C)ccc4c3CCN1C(=O)[C@@H](CC(=O)NCCN1CCOCC1)C[C@@H]2C(=O)N1CCN(C(=O)C2CC2)CC1 | 1.07 | -6.6% (inactive)
O=C(Cc1c[nH]c2ccccc12)Nc1nc2ccccc2[nH]1 | 0.845 | 15.5% (inactive)
O=C(NCc1ccc2c(c1)OCO2)C1CCCN1C(=O)Nc1cccc(Cl)c1 (stereo not given) | 1.03 | -2.95% (inactive)
CCOC(=O)c1sc(N=NC2=C(O)CCCC2=O)c(C(=O)OCC)c1C | 0.794 | 20.6% (inactive)
COc1ccc(N2CCN(c3nc(NCCO)nc(N4CCOCC4)n3)CC2)cc1 | 0.927 | 7.25% (inactive)
COc1cccc(C(=O)OCC(=O)Nc2ccccc2N2CCOCC2)c1 | 0.909 | 9.1% (inactive)
CC(=O)c1cccc(NC(=O)Nc2ccc(C(=O)N3CCOCC3)cc2)c1 | 1.06 | -6.35% (inactive)
Cn1nc(C(=O)Nc2cccc(C(F)(F)F)c2)ccc1=O | 1.13 | -12.9% (inactive)
O=C(NCCc1c[nH]c2ccccc12)Nc1cccc2ccccc12 | 1.29 | -28.6% (inactive)
CCCn1c(Cc2ccccc2)nnc1SCC(=O)N1CCOCC1 | 0.955 | 4.5% (inactive)
C[C@@H]1CN([C@H](C)CO)C(=O)Cc2cc(NC(=O)Nc3ccccc3)ccc2O[C@@H]1CN(C)Cc1ccc2c(c1)OCO2 | 1.66 | -66.3% (inactive)

Structure (SMILES) | activation factor | activity change, negative = activation
CC(C)(C)c1ccc(NC(=O)Nc2ccc(F)cc2)cc1 | 1.65 | -65.3% (inactive)
Cc1csc(NC(=O)Nc2ccc(Cl)cc2)n1 | 1.11 | -11.1% (inactive)
Clc1ccc(-n2nnnc2-c2cnc(-c3ccncc3)nc2-c2cccs2)cc1 | 0.877 | 12.4% (inactive)
CCOC(=O)C1(C)/C(=N/Nc2ccccc2Cl)C(=O)C(=O)N1c1ccccc1 (stereo not given) | 0.886 | 11.4% (inactive)
C=C(C)c1cccc(C(C)(C)NC(=O)Nc2ccc(C(N)=O)cc2)c1 | 2.18 | -118% (active)
CNC[C@H]1Oc2ccc(NC(=O)Nc3ccc4c(c3)OCO4)cc2C(=O)N([C@H](C)CO)C[C@@H]1C | 1.48 | -47.9% (inactive)
Cc1cc(C)cc(NC(=O)Nc2cc(S(=O)(=O)N(C)C)ccc2C)c1 | 3.43 | -243% (active)
O=C(CSc1nnc(-c2ccncc2)n1CC1CCCO1)Nc1nccs1 (stereo not given) | 1.03 | -2.65% (inactive)
Cn1c(CNC(=O)Nc2cccc(Cl)c2)nnc1SCc1ccccc1 | 1.52 | -52% (inactive)
COc1ccc(CNC(=S)Nc2cccc(Cl)c2)cc1 | 1.25 | -24.7% (inactive)
CCC(C)NCCOCCOc1ccc(F)cc1 (stereo not given) | 1.03 | -3.25% (inactive)
CCOC(=O)c1ccc(NC(=O)NCCc2ccccc2OC)cc1 | 2.01 | -101% (active)
O=C(Nc1nccs1)C1CC2CCC1C2 (stereo not given) | 1.01 | -0.6% (inactive)
CC(CN1CCN(C)CC1)OC(=O)c1ccc(Cl)cc1 (stereo not given) | 0.929 | 7.05% (inactive)
CN(c1ccccc1C(=O)NCc1ccccn1)S(C)(=O)=O | 1.03 | -3.4% (inactive)
Cc1ccc(CNC(=O)c2cc(-c3ccccc3)nn2Cc2cc(C)no2)cc1 | 2.26 | -126% (active)
CC1N(O)C(C)(C)C(c2ccccc2)=[N+]1[O-] (stereo not given) | 1.08 | -7.85% (inactive)
CSc1cccc(NC(=O)Nc2ccccc2)c1 | 2.1 | -110% (active)
CCSc1cc(C2C(C(=O)OC)=C(C)NC3=C2C(=O)CCC3)c(C)o1 (stereo not given) | 0.954 | 4.65% (inactive)
CC1(C)CC2CC(C)(CN2C(=O)CN2C(=O)c3ccccc3C2=O)C1 (stereo not given) | 1.09 | -8.65% (inactive)
Cc1ccc(-c2cc(C(F)F)n3ncc(C(=O)N4CCN(c5cccc(C)c5C)CC4)c3n2)cc1 | 0.892 | 10.8% (inactive)
O=C(Nc1ccccc1)Nc1ccc(Cl)c(S(=O)(=O)N2CCOCC2)c1 | 1.53 | -53.4% (inactive)
